SMILES strings stand for the structures. Calls of active or inactive are those of the source. No rule for the calls is given here.
Potency is read from the fitted curve at half-maximal effect.

The assay concerns HIV-1 nucleocapsid protein NCp7 (binding to TG oligonucleotide). As to the kind of experiment: HIV Nucleocapsid (AID 346).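 Also: potency is for inhibitors that block NC binding and lower polarization.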 Particulars: HIV-1 NC / fluorescein-TGTGTGTG probe, fluorescence polarization. The method, boiled down:
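NCp7 100 nM + fluorescein TG4xF 10 nM; Hepes pH 7.5/250mM NaCl/1uM ZnCl2/0.004% PEG 20000; 1 hr RT; FP, 45 s exposure; oligo-only wells as negative control.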
Background: In fluorescence polarisation assays a small probe gives low polarisation when free and higher when bound to something large.
For the compound `O=c1cnc2cncnc2n1Cc1ccccc1`, the Potency was > 4 µM (inactive).

As to `O=C(c1cnccn1)N1CCC2(CC1)CN(c1ccccc1)C2`, the Potency was > 20 µM (inactive).

For `COCCn1c(=O)c(-c2cc(F)cc(F)c2)nc2cnc(OCc3ccccc3)nc21`, the Potency is > 20 µM (inactive).

Regarding `O=C(c1csnn1)N1CCC2(CCCN(Cc3cc(C(F)(F)F)cc(C(F)(F)F)c3)C2)CC1`, the Potency was > 20 µM (inactive).

In the case of `Cc1ccccc1-c1nc(N2CCOCC2)c2ccccc2n1`, the Potency was > 20 µM (inactive).

As to `CS(=O)(=O)Nc1cccc(-c2ccc3ncnc(NCCN4CCOCC4)c3c2)c1`, the Potency was > 20 µM (inactive).

With `CCNc1ncc2nc(-c3ccc(Cl)cc3)c(=O)n(Cc3cccc(OC)c3)c2n1`, the Potency was 14.6 µM (inactive).

For the compound `CS(=O)(=O)Nc1cccc(-c2nc(N3CCNCC3)c3ccccc3n2)c1`, the Potency is > 20 µM (inactive).

As to `CS(=O)(=O)N1CCC[C@@]2(CCN(c3ccccn3)C2)C1`, the Potency was > 20 µM (inactive).

For `c1ccc2c(NC3CCNCC3)nc(-c3ccoc3)nc2c1`, the Potency is > 20 µM (inactive).

Consider `CN(C)c1ncc2nc(-c3cccs3)c(=O)n(CCC#N)c2n1`, for which the Potency is 0.319 µM (active).

In the case of `COc1ccc(-n2c(=O)c(-c3cccs3)nc3cnc(Nc4cccc(OC)c4)nc32)cc1`, the Potency is > 20 µM (inactive).

For `Cc1noc(C)c1-c1nccc(Nc2ccc(F)cc2)n1`, the Potency was > 20 µM (inactive).

`COc1ccc(-n2c(=O)cnc3cnc(Oc4cccc(Cl)c4)nc32)cc1`: the Potency is > 20 µM (inactive).

`COc1ccc(-n2c(=O)c(-c3ccccc3)nc3cnc(N4CCOCC4)nc32)cc1`: the Potency is > 20 µM (inactive).

Consider `N#Cc1cccc(-c2nc(NCCN3CCOCC3)c3ccccc3n2)c1`, for which the Potency was > 20 µM (inactive).

Turning to `COc1ccccc1-c1ccc2ncnc(NC3CCNCC3)c2c1`, the Potency is > 20 µM (inactive).

`N#Cc1cccc(-c2ccc3ncnc(NCc4cccnc4)c3c2)c1`: the Potency is > 20 µM (inactive).

For `N#CCCn1c(=O)c(-c2ccc(F)cc2)nc2cnc(N3CCOCC3)nc21`, the Potency was > 20 µM (inactive).

In the case of `CS(=O)(=O)Nc1cccc(-c2cncnc2Nc2ccc(F)cc2)c1`, the Potency is > 20 µM (inactive).

With `O=C(c1cccc(F)c1)N1CCC2(CC1)CCN(c1cccc(-c3ccccc3)c1)CC2`, the Potency was > 20 µM (inactive).

As for `COc1ccc(C(=O)N2CCC3(CCCN(Cc4cc(C(F)(F)F)cc(C(F)(F)F)c4)C3)CC2)cc1`, the Potency is > 4 µM (inactive).

For `CN1CCN(c2ncc3nc(CCc4ccccc4)c(=O)n(C4CC4)c3n2)CC1`, the Potency was > 20 µM (inactive).

With `COc1ccc(C(=O)N2CCC3(CCN(CC(C)C)CC3)CC2)cc1`, the Potency was > 20 µM (inactive).

As for `Cc1ccccc1-c1cc(Nc2ccccc2)ncn1`, the Potency is > 20 µM (inactive).

In the case of `COc1ccc(Oc2ncc3ncc(=O)n(-c4ccc(OC)cc4)c3n2)cc1`, the Potency was > 20 µM (inactive).

As for `COc1ncc2nc(-c3cccs3)c(=O)n(-c3ccccc3)c2n1`, the Potency was > 4 µM (inactive).

`COc1ccc(Oc2ncc3nc(-c4ccc(F)cc4)c(=O)n(C[C@H]4CCCO4)c3n2)cc1`: the Potency was > 20 µM (inactive).

Consider `COc1ccccc1CN1CCC2(CC1)CCN(C(=O)c1cccn1C)CC2`, for which the Potency is > 20 µM (inactive).

Turning to `Cn1cccc1C(=O)N1CCC2(CC1)CN(c1ccncc1)C2`, the Potency was > 20 µM (inactive).

With `COc1ccc(C(=O)N2CCC3(CC2)CN(Cc2ccc(C#N)cc2)C3)cc1`, the Potency was > 20 µM (inactive).

In the case of `COc1ccccc1CN1CC[C@@]2(CCCN(C(=O)c3c(C)noc3C)C2)C1`, the Potency was > 20 µM (inactive).

Regarding `O=C(Nc1ccccc1)N1CCCC2(CCN(C(=O)c3csnn3)CC2)C1`, the Potency was > 20 µM (inactive).

Regarding `COc1ncc2nc(-c3ccc(F)cc3)c(=O)n(C[C@H]3CCCO3)c2n1`, the Potency was > 20 µM (inactive).

Turning to `COCCn1c(=O)c(-c2cccs2)nc2cnc(Nc3ccccc3)nc21`, the Potency is > 20 µM (inactive).

Turning to `Cn1cccc1C(=O)N1CCC2(CCN(C(=O)Nc3ccccc3)CC2)CC1`, the Potency is > 20 µM (inactive).

As to `O=c1c(-c2ccccc2)nc2cnc(N3CCOCC3)nc2n1Cc1cccs1`, the Potency was > 20 µM (inactive).

As for `COc1ncc2nc(-c3ccc(Cl)cc3)c(=O)n(C)c2n1`, the Potency is > 20 µM (inactive).

On to `Cc1cnc(CNc2cc(-c3cccc(C#N)c3)ncn2)cn1`, for which the Potency is > 20 µM (inactive).

On to `COc1ccccc1CNc1nc(-c2ccccc2CN(C)C)nc2ccccc12`, for which the Potency is > 20 µM (inactive).

The values above are taken from PubChem BioAssay (NCATS).
